Active and inactive are the calls of the source.
How the values were obtained:
[1] = system: PRMT1 (protein arginine N-methyltransferase 1); experiment: PRMT1 binders on small-molecule microarrays, primary screen, biochemical, small-molecule microarray, 635 nm fluorescence (AID 1088); conditions: small-molecule microarray binding, higher = more signal;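 further: binding of Prmt1 protein to compounds spotted on small-molecule microarray slides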
[2] = yeast growth modulation, basal conditions, primary screen, YJM789 clinical isolate, OD600, 24 h (AID 1089);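 further: growth of clinical yeast isolate S. cerevisiae YJM 789 seeded 1000 cells per well; test concentration not given here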; conditions: S. cerevisiae YJM789 growth, higher = more signal, called active from +8 up or from −8 down
[3] = fission yeast growth modulation, primary screen, strain 972, OD600, 24 h, no modulator (AID 1090);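 further: basal condition with compound alone and no growth modifier present; test concentration not given here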; conditions: S. pombe 972 growth, higher = more signal, called active from +8 up or from −8 down
[4] = S. cerevisiae growth modulation with rapamycin, primary screen, strain BY4716, OD600, 96 h (AID 1091); conditions: higher = more signal, called active from +8 up or from −8 down; further: test concentration not given here
[5] = target: Torsin-1A-interacting protein 2 (Homo sapiens) (UniProt Q8NFQ8); experiment: LULL1 binders on small-molecule microarray, primary screen, cell lysate, human LULL1 lysate, 635/667 nm fluorescence (AID 1092); conditions: hLULL1 lysate binding, 635 nm fluorescence, higher = more signal;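 further: probe is lysate of COS7 cells overexpressing human LULL1; score merges per-feature 667 nm fluorescence with signal-to-noise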
[6] = E. coli growth modulation, two-sided OD650, primary screen, E. coli filamentation project, strain DRC41, 24 h (AID 1093); conditions: OD650, 24 h, higher = more signal, called active from +8 up or from −8 down;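 further: MC1000 strain lacking acrAB efflux and sulA so SOS filamentation is blocked; test concentration not given here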
[7] = small-molecule microarray binders of probe aLefty2, primary screen, biochemical, biotinylated probe, 635/667 nm fluorescence (AID 1094); conditions: higher = more signal;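 further: score merges spot fluorescence near 667 nm with spot signal-to-noise ratio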
[8] = system: Noggin (protein binding on small-molecule microarray); experiment: Noggin binders on small-molecule microarray, primary screen, biochemical, 635/667 nm fluorescence (AID 1095); conditions: 635 nm fluorescence, higher = more signal;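 further: score merges 667 nm feature fluorescence with signal to noise over triplicate slides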
[9] = target: Neurogenic locus notch homolog protein 3 (Homo sapiens) (UniProt Q9UM47); experiment: NOTCH3 binders on small-molecule microarray, primary screen, biochemical, 635/667 nm fluorescence (AID 1096); conditions: NOTCH3 binding, 635 nm fluorescence, higher = more signal
[10] = small-molecule microarray binders of probe aEGFR, primary screen, biochemical, biotinylated probe, 635/667 nm fluorescence (AID 1097); conditions: higher = more signal;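 further: probe is a biotinylated anti-EGFR antibody binding compounds printed on slides; score combines fluorescence near 667 nm and signal to noise of each spot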
[11] = system: Plasmodium falciparum Sir2 (PF13_0152, Sir2A); experiment: pfSir2 binders on small-molecule microarrays, primary screen, biochemical, small-molecule microarray, 635 nm fluorescence (AID 1098); conditions: small-molecule microarray binding, fluorescence 635 nm; higher = more signal;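 further: score merges spot fluorescence intensity with its signal-to-noise ratio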
[12] = small-molecule microarray binders of probe aDKK1, primary screen, biochemical, biotinylated probe, 635/667 nm fluorescence (AID 1099); conditions: higher = more signal;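 further: score merges 667nm spot fluorescence with signal to noise across triplicate slides; reference of the scale not given here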
[13] = small-molecule microarray binders of probe aCHRDL2, primary screen, biochemical, biotinylated probe, 635/667 nm fluorescence (AID 1100); conditions: higher = more signal
[14] = splicing luciferase reporter signal modulators, primary screen, spliceosome inhibition project, cell-based, HEK293, splice +/- reporter (AID 1101); conditions: luminescence, 24 h, higher = more signal, called active from +8 up or from −8 down;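 further: HEK293 cells carrying a splicing-competent luciferase reporter gene; test concentration not given here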
[15] = target: Fibroblast growth factor 10 (Homo sapiens) (UniProt O15520); experiment: FGF10 binders on small-molecule microarrays, primary screen, biochemical, small-molecule microarray, 635 nm fluorescence (AID 1102); conditions: FGF10 binding, fluorescence 635 nm, higher = more signal
[16] = system: glycogen synthase kinase-3 (GSK3A per assay name; protocol says GSK3B); experiment: GSK3 binders on small-molecule microarrays, primary screen, biochemical, small-molecule microarray, 635 nm fluorescence, GSK3A (AID 1103); conditions: small-molecule microarray binding, fluorescence 635 nm; higher = more signal; further: the record names both GSK3A and GSK3B
[17] = target: Epidermal growth factor receptor (Homo sapiens) (UniProt P00533); experiment: EGFR binders on small-molecule microarrays, primary screen, biochemical, small-molecule microarray, 635 nm fluorescence (AID 1104); conditions: EGFR binding, higher = more signal;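 further: score merges 667 nm emission intensity with spot signal to noise over triplicate slides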
[18] = target: Follistatin-related protein 3 (Homo sapiens) (UniProt O95633); experiment: FSTL3 binders on small-molecule microarrays, primary screen, biochemical, small-molecule microarray, 635 nm fluorescence (AID 1105); conditions: FSTL3 binding, higher = more signal;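 further: score merges emission near 667 nm and signal to noise per printed spot across three slides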
[19] = target: Dickkopf-related protein 1 (Homo sapiens) (UniProt O94907); experiment: DKK1 binders on small-molecule microarrays, primary screen, biochemical, small-molecule microarray, 635 nm fluorescence scan (AID 1106); conditions: DKK1 binding, higher = more signal;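 further: score merges emission near 667 nm with signal to noise over three replicate slides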
[20] = system: Inhibin beta A chain (activin A); experiment: INHBA (activin A) binders on microarrays, primary screen, biochemical, small-molecule microarray, 635 nm fluorescence scan (AID 1107); conditions: small-molecule microarray binding, higher = more signal;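 further: mouse activin A protein probed at 4.33 µg/mL on printed slides; score merges bound-protein fluorescence near 667 nm with spot signal-to-noise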

Sequence of Fibroblast growth factor 10 (Homo sapiens) (O15520 whole entry, looked up): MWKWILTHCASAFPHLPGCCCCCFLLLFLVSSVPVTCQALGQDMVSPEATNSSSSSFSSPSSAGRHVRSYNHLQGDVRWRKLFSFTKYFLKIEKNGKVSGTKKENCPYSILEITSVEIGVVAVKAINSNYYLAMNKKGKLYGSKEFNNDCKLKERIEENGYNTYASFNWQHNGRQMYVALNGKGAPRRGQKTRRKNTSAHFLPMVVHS
Sequence of Neurogenic locus notch homolog protein 3 (Homo sapiens) (Q9UM47 whole entry, looked up): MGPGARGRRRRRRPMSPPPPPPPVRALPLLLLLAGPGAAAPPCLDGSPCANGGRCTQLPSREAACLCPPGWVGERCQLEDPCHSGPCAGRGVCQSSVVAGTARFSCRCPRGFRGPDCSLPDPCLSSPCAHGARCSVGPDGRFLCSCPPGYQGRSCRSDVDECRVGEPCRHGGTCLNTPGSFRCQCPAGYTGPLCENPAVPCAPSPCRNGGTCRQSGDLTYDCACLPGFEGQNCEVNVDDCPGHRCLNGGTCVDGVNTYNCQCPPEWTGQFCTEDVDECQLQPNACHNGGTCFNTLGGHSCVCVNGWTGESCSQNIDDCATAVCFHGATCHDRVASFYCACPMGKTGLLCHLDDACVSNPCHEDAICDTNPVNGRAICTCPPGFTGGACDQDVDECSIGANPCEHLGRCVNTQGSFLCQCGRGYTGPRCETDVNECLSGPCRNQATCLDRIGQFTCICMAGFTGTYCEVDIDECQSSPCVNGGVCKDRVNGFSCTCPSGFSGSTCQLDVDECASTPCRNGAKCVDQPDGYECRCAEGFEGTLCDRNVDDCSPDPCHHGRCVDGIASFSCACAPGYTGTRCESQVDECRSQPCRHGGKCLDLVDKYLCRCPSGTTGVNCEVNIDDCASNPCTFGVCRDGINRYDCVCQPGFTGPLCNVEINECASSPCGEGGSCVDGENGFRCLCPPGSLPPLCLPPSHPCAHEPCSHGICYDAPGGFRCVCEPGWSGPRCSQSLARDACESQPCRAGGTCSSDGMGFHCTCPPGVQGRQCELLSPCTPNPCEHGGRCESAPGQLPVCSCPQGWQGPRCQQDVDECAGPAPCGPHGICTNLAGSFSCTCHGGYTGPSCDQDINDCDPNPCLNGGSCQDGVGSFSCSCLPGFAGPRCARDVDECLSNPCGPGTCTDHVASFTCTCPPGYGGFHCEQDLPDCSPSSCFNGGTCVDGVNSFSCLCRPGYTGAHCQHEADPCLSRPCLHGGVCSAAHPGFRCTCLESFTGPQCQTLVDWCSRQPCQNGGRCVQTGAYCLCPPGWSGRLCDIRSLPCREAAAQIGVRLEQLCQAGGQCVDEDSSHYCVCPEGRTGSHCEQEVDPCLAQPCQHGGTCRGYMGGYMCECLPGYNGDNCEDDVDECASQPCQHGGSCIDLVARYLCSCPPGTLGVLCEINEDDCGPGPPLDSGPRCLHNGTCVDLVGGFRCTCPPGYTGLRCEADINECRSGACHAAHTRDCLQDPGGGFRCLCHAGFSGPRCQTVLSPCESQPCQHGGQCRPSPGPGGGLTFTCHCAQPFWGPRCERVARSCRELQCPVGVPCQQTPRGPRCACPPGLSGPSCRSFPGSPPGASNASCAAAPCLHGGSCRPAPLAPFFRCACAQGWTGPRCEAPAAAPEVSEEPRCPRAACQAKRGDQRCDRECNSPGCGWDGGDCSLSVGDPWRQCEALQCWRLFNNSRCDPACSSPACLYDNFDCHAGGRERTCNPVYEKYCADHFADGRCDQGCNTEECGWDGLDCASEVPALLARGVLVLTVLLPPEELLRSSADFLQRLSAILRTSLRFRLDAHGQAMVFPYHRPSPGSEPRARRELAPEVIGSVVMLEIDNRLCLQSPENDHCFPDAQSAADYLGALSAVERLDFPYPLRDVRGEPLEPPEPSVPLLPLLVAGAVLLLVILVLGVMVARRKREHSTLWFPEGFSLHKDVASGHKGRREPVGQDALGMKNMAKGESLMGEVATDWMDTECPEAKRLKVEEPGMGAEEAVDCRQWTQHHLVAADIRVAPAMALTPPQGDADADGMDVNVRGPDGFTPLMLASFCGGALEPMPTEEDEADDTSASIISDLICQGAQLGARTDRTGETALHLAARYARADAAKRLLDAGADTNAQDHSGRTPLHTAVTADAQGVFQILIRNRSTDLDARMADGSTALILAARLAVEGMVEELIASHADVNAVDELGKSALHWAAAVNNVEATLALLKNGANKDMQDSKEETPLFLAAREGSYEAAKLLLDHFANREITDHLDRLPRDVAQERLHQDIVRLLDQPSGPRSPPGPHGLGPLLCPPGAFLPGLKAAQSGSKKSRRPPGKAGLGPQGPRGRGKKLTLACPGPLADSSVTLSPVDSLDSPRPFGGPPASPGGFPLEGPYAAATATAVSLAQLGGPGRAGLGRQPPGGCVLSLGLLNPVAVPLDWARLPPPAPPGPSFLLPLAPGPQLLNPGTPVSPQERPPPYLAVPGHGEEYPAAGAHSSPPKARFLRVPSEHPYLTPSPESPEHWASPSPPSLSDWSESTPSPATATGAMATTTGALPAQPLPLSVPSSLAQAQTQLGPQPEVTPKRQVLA
Sequence of Torsin-1A-interacting protein 2 (Homo sapiens) (Q8NFQ8 whole entry, looked up): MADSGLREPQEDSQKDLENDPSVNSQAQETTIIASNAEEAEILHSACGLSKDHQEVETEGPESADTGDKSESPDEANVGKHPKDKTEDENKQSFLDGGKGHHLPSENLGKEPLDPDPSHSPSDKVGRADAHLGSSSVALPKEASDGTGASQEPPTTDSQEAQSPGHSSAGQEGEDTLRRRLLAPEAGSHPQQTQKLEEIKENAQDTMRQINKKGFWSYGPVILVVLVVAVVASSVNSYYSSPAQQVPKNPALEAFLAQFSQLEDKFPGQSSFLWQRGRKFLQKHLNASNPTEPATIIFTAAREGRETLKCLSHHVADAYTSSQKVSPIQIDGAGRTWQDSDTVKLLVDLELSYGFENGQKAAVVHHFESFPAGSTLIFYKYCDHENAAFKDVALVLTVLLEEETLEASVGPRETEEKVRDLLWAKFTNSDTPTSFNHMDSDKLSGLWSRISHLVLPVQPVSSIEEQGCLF
Sequence of Epidermal growth factor receptor (Homo sapiens) (P00533 whole entry, looked up): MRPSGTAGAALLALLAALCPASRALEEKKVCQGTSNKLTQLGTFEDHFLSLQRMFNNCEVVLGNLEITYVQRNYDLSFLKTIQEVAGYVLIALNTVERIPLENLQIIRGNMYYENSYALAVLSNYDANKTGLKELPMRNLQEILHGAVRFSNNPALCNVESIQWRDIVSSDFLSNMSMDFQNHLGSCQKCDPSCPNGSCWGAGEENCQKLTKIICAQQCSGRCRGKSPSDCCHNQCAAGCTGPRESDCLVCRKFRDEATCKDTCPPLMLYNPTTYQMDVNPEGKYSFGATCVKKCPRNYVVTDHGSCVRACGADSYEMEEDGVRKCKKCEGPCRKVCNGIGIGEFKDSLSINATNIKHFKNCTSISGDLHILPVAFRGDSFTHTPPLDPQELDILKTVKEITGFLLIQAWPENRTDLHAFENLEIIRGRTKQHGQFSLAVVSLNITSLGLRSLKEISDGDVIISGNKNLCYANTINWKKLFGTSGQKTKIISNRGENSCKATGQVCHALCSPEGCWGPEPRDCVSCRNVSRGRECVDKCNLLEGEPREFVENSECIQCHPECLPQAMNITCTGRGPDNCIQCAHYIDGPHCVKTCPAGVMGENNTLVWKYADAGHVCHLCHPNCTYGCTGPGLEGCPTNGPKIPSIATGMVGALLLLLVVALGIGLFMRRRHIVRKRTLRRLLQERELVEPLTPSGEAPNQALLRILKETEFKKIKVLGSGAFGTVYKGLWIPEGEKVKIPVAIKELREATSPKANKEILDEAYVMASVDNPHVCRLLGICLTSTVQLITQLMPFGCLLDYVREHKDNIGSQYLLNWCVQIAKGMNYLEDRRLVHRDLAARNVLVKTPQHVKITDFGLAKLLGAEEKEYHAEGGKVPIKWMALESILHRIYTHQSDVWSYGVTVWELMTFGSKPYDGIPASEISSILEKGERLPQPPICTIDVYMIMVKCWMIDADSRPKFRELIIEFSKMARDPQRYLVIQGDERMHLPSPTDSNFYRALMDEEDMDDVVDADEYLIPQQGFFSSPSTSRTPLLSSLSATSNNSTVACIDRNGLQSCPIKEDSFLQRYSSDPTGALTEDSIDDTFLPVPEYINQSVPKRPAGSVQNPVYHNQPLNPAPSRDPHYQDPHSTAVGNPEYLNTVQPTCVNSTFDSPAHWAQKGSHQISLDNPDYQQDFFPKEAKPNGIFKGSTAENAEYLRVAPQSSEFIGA
Sequence of Follistatin-related protein 3 (Homo sapiens) (O95633 whole entry, looked up): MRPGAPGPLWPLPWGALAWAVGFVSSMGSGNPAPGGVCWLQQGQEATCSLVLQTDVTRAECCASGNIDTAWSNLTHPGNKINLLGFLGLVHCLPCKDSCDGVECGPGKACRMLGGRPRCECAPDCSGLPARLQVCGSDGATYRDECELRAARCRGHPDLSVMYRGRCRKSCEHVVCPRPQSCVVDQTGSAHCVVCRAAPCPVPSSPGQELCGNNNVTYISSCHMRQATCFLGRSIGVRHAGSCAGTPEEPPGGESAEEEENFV
Sequence of Dickkopf-related protein 1 (Homo sapiens) (O94907 whole entry, looked up): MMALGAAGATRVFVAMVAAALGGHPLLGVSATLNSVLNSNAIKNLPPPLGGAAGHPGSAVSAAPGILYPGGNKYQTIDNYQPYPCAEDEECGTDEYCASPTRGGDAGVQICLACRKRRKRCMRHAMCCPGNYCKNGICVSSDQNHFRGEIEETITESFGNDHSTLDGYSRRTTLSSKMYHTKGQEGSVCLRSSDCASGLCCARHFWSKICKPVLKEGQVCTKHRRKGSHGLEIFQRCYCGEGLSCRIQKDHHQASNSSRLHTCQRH

SMILES	composite z-score [1]	z-score [2]	z-score [3]	z-score [4]	composite z-score [5]	z-score [6]	composite z-score [7]	composite z-score [8]	composite z-score [9]	composite z-score [10]	composite z-score [11]	composite z-score [12]	composite z-score [13]	z-score [14]	composite z-score [15]	composite z-score [16]	composite z-score [17]	composite z-score [18]	composite z-score [19]	composite z-score [20]
C=C[C@H](C)[C@H](OC(=O)Nc1ccc(SC)cc1)c1ccc(OCCO)cc1	1.31	-3.79 (inactive)	-2.34 (inactive)	0.375 (inactive)	1.53	0.938 (inactive)	0.0548	0.415	0.862	-0.15	1.12	0.157	0.916	-3.34 (inactive)	0.515	0.394	0.183	0.42	0.148	0.081
CC(CO)N1C(=O)[C@]2(C)C3C(=O)OCCC/C=C\[C@H]3OC23C=CCN(c2ccc(Cl)cc2)C(=O)[C@@H]13 (stereo not given in full)	-1.06	0.0276 (inactive)	-0.358 (inactive)	-0.14 (inactive)	-1.08	0.525 (inactive)	-0.152	-0.554	-0.162	-0.165	-0.714	-0.0842	0.167	-0.712 (inactive)	-0.39	-0.558	-0.558	-0.798	-0.0396	-0.0439
CC(c1ccccc1)C(O)C1C=CC2C(=O)N(C)C(=O)C2N1Nc1ccccc1 (stereo not given)	1.33	0.188 (inactive)	0.669 (inactive)	0.419 (inactive)	2.99	-0.689 (inactive)	0.445	-0.194	1.14	0.0849	1.25	1.04	1.2	1.31 (inactive)	0.663	0.515	0.0188	0.359	-0.452	0.965
COc1cc(NN2C(C(O)c3ccco3)C=CC3C(=O)N(C)C(=O)C32)cc(OC)c1OC (stereo not given)	0.865	-0.0402 (inactive)	1.06 (inactive)	0.462 (inactive)	0.873	-1.87 (inactive)	0.413	0.382	-0.254	0.232	1.5	0.88	0.469	0.579 (inactive)	0.138	1.1	-0.169	0.0253	0.216	0.752
CCCCCCc1nc(Cc2cc(OC)c(OC)c(OC)c2)cc2c1[Si](C(C)C)(C(C)C)OC2	-0.114	0.654 (inactive)	-0.0595 (inactive)	0.0907 (inactive)	-0.233	-0.527 (inactive)	-0.0985	0.158	-0.0693	-0.232	0.209	-0.227	-0.623	-0.393 (inactive)	0.124	-0.195	0.192	0.494	0.5	0.881
COc1ccc(C#Cc2ccc3c(c2)[C@]2(C(=O)N3)[C@H](c3ccc(OCCO)cc3)N3[C@H](c4ccccc4)[C@H](c4ccccc4)OC(=O)[C@H]3[C@@H]2C(=O)NC[C@H](O)c2ccccc2)cc1	1.57	4.38 (inactive)	2.39 (inactive)	4.82 (inactive)	3.08	1.16 (inactive)	-0.0977	0.447	1.08	-0.0152	0.614	0.0477	-0.0975	-0.124 (inactive)	0.882	0.72	0.342	1.08	0.301	-0.177
COc1cc2c(cc1O)C(C1CC1)N(Cc1cccc(OC(F)(F)F)c1)CC2 (stereo not given)	0.694	-2.19 (inactive)	-5.25 (inactive)	-2.53 (inactive)	1.88	0.394 (inactive)	-0.0575	-0.242	-0.167	0.0009	-0.102	0.149	0.542	0.654 (inactive)	-0.293	-0.567	-0.881	-0.0671	-0.248	1.45
CCCN1C(=O)[C@@]2(Cc3ccccc31)N=C(c1ccc(OCCCO)cc1)O[C@H]2c1ccccc1	1.46	-0.306 (inactive)	-7.39 (inactive)	0.99 (inactive)	2.58	-0.0139 (inactive)	0.235	0.643	0.355	0.0192	1.48	0.402	0.949	-1.46 (inactive)	0.988	1.23	-0.286	0.191	0.335	0.873
COC(=O)c1c(CC[C@@H](CO)NC(=O)N2CCC[C@H]2Cn2cc(C3(O)CCCCC3)nn2)oc(C(C)=O)c1C(=O)OC	1.53	0.752 (inactive)	-0.154 (inactive)	-1.28 (inactive)	3.4	-0.889 (inactive)	-0.124	0.872	0.916	-0.0097	1.65	-0.152	-0.404	-0.503 (inactive)	0.955	0.56	0.197	0.742	0.336	0.0806
[N-]=[N+]=Nc1ccccc1C[C@]1(C(=O)NCC(O)CO)COC(c2ccc(OCCCO)cc2)=N1 (stereo not given in full)	0.149	0.887 (inactive)	-0.13 (inactive)	0.69 (inactive)	3.11	1.05 (inactive)	0.23	-0.906	-1.26	0.58	0.989	0.72	1.18	0.173 (inactive)	-0.582	-0.269	-0.603	-1.14	-0.975	1.16

Source: PubChem BioAssay
